{"source": "paper PMC9911399", "about": "“Two distinct binding modes provide the RNA-binding protein RbFox with extraordinary sequence specificity”", "binders": {"B1": {"name": "CUAAAAA (DNA:RNA)", "RNA": "GGGAGACCGGAAUUCAGAUUGUCCCUAAAAAUUAAAUCCCGUCGUAGCCACCA", "DNA 1": "CAATCTGAATTCCGGTCTCCC", "DNA 2": "TGGTGGCTACGACGGGATT"}, "B2": {"name": "GGAGUAG (DNA:RNA)", "RNA": "B1 RNA with C25G, U26G, A28G, A29U, A31G", "DNA 1": "CAATCTGAATTCCGGTCTCCC", "DNA 2": "TGGTGGCTACGACGGGATT"}, "B3": {"name": "UCGUCGC (DNA:RNA)", "RNA": "GGGAGACCGGAAUUCAGAUUGUCCUCGUCGCUUAAAUCCCGUCGUAGCCACCA", "DNA 1": "CAATCTGAATTCCGGTCTCCC", "DNA 2": "TGGTGGCTACGACGGGATT"}, "B4": {"name": "UCGCUCG (DNA:RNA)", "RNA": "B3 RNA with U28C, C29U, G30C, C31G", "DNA 1": "CAATCTGAATTCCGGTCTCCC", "DNA 2": "TGGTGGCTACGACGGGATT"}, "B5": {"name": "GUCCUCG (DNA:RNA)", "RNA": "B1 RNA with C25G, A27C, A28C, A29U, A30C, A31G", "DNA 1": "CAATCTGAATTCCGGTCTCCC", "DNA 2": "TGGTGGCTACGACGGGATT"}, "B6": {"name": "UCGCUUG (DNA:RNA)", "RNA": "B3 RNA with U28C, C29U, G30U, C31G", "DNA 1": "CAATCTGAATTCCGGTCTCCC", "DNA 2": "TGGTGGCTACGACGGGATT"}, "B7": {"name": "UCGCUCC (DNA:RNA)", "RNA": "B3 RNA with U28C, C29U, G30C", "DNA 1": "CAATCTGAATTCCGGTCTCCC", "DNA 2": "TGGTGGCTACGACGGGATT"}, "B8": {"name": "UCCUCGC (DNA:RNA)", "RNA": "B3 RNA with G27C", "DNA 1": "CAATCTGAATTCCGGTCTCCC", "DNA 2": "TGGTGGCTACGACGGGATT"}, "B9": {"name": "UUCGUAA (DNA:RNA)", "RNA": "B1 RNA with C25U, A27C, A28G, A29U", "DNA 1": "CAATCTGAATTCCGGTCTCCC", "DNA 2": "TGGTGGCTACGACGGGATT"}, "B10": {"name": "GCGAAUA (DNA:RNA)", "RNA": "B1 RNA with C25G, U26C, A27G, A30U", "DNA 1": "CAATCTGAATTCCGGTCTCCC", "DNA 2": "TGGTGGCTACGACGGGATT"}, "B11": {"name": "AGCUUAC (DNA:RNA)", "RNA": "B3 RNA with U25A, C26G, G27C, C29U, G30A", "DNA 1": "CAATCTGAATTCCGGTCTCCC", "DNA 2": "TGGTGGCTACGACGGGATT"}, "B12": {"name": "UGACUUU (DNA:RNA)", "RNA": "B1 RNA with C25U, U26G, A28C, A29U, A30U, A31U", "DNA 1": "CAATCTGAATTCCGGTCTCCC", "DNA 2": "TGGTGGCTACGACGGGATT"}, "B13": {"name": "CAUGUCC (DNA:RNA)", "RNA": "B1 RNA with U26A, A27U, A28G, A29U, A30C, A31C", "DNA 1": "CAATCTGAATTCCGGTCTCCC", "DNA 2": "TGGTGGCTACGACGGGATT"}, "B14": {"name": "CUAGAAU (DNA:RNA)", "RNA": "B1 RNA with A28G, A31U", "DNA 1": "CAATCTGAATTCCGGTCTCCC", "DNA 2": "TGGTGGCTACGACGGGATT"}, "B15": {"name": "UAGUAGC (DNA:RNA)", "RNA": "B3 RNA with C26A, C29A", "DNA 1": "CAATCTGAATTCCGGTCTCCC", "DNA 2": "TGGTGGCTACGACGGGATT"}, "B16": {"name": "UAGCUUG (DNA:RNA)", "RNA": "B3 RNA with C26A, U28C, C29U, G30U, C31G", "DNA 1": "CAATCTGAATTCCGGTCTCCC", "DNA 2": "TGGTGGCTACGACGGGATT"}, "B17": {"name": "UAGCUCC (DNA:RNA)", "RNA": "B3 RNA with C26A, U28C, C29U, G30C", "DNA 1": "CAATCTGAATTCCGGTCTCCC", "DNA 2": "TGGTGGCTACGACGGGATT"}, "B18": {"name": "UAGCUCG (DNA:RNA)", "RNA": "B3 RNA with C26A, U28C, C29U, G30C, C31G", "DNA 1": "CAATCTGAATTCCGGTCTCCC", "DNA 2": "TGGTGGCTACGACGGGATT"}, "B19": {"name": "UAGCCCG (DNA:RNA)", "RNA": "B3 RNA with C26A, U28C, G30C, C31G", "DNA 1": "CAATCTGAATTCCGGTCTCCC", "DNA 2": "TGGTGGCTACGACGGGATT"}, "B20": {"name": "UCCUAGC (DNA:RNA)", "RNA": "B3 RNA with G27C, C29A", "DNA 1": "CAATCTGAATTCCGGTCTCCC", "DNA 2": "TGGTGGCTACGACGGGATT"}}, "note": "Residue numbers refer to the chain shown, from its start. The full ranking holds about 16,000 sequences; the median of “ka relative to ugcaugu” is about 0.0091, and the highest 2% start at about 0.032. The full list was thinned out, with the highest values kept by preference."}
{"biological_target": "T1, RBFOX1 RRM (Homo sapiens, UniProt Q9NWB1 109-208)", "T1 sequence": "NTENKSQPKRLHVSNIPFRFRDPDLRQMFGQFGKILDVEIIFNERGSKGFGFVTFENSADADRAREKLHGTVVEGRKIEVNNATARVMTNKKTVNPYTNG", "assay": "EMSA; HiTS-Eq, 1 nM pool, 10 min; buffer printed only for the single-RNA assays: 10 mM Tris pH 7.5, 150 mM NaCl, 3.4 mM EDTA, 0.001% NP-40, 30 C", "conditions": "tags: His6 N-terminal (pET28a); label: 5' 32P", "procedure,_shortened": "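Purified RbFox RRM (wild type or mutant) was equilibrated for 10 min in 50 µL with 1 nM of a 5′-radiolabelled pool of RNA with 7 randomized nucleotides, its flanks annealed to DNA oligonucleotides, across increasing protein concentrations. Free RNA was separated by 8% native PAGE, excised, reverse-transcribed, PCR-barcoded and sequenced on an Illumina HiSeq 2500. Relative association constants came from read-count changes of each variant against the control reaction, normalised to the cognate motif.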"}
{"binder": "B1", "binding signal": "0.000629 KA relative to UGCAUGU"}
{"binder": "B2", "binding signal": "0.0152 KA relative to UGCAUGU"}
{"binder": "B3", "binding signal": "0.0113 KA relative to UGCAUGU"}
{"binder": "B4", "binding signal": "0.0321 KA relative to UGCAUGU"}
{"binder": "B5", "binding signal": "0.0155 KA relative to UGCAUGU"}
{"binder": "B6", "binding signal": "0.0368 KA relative to UGCAUGU"}
{"binder": "B7", "binding signal": "0.0108 KA relative to UGCAUGU"}
{"binder": "B8", "binding signal": "0.00514 KA relative to UGCAUGU"}
{"binder": "B9", "binding signal": "0.00742 KA relative to UGCAUGU"}
{"binder": "B10", "binding signal": "0.0051 KA relative to UGCAUGU"}
{"binder": "B11", "binding signal": "0.00674 KA relative to UGCAUGU"}
{"binder": "B12", "binding signal": "0.0147 KA relative to UGCAUGU"}
{"binder": "B13", "binding signal": "0.00562 KA relative to UGCAUGU"}
{"binder": "B14", "binding signal": "0.00687 KA relative to UGCAUGU"}
{"binder": "B15", "binding signal": "0.0177 KA relative to UGCAUGU"}
{"binder": "B16", "binding signal": "0.0445 KA relative to UGCAUGU"}
{"binder": "B17", "binding signal": "0.00512 KA relative to UGCAUGU"}
{"binder": "B18", "binding signal": "0.0341 KA relative to UGCAUGU"}
{"binder": "B19", "binding signal": "0.0123 KA relative to UGCAUGU"}
{"binder": "B20", "binding signal": "0.0075 KA relative to UGCAUGU"}
